Screening results: PubChem BioAssay, several laboratories
IDE act = activators of human insulin-degrading enzyme in cells; P14735; HEK cells, FAbeta-B cleavage, fluorescence polarization; 0% vehicle, 100% cell-free pure enzyme wells; activation, % at 5.96 µM; 340,000 compounds, 0.073% hits; AID 493087;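 active = activation above the mean of all tested compounds plus 3 SD, set per screening campaign, cut at about 17% in these data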
PolyA inh = inhibitors of polyadenylation in S. cerevisiae | S. cerevisiae SKY197-pL101 polyadenylation reporter, beta-gal luminescence; efflux-impaired pdr1/pdr3 knockout yeast; score 100 = 6 SD above DMSO | activity score, % at 12 µM | 300,000 compounds, 0.02% hits;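 active = lowest replicate activity score at least 50, where 100 means six control SD above control mean; inconclusive = lowest score under 50 but half or more replicates reach 50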;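 note: yeast exposed to compound for 9 h at 30 °C; higher score means more reporter readthrough which indicates perturbed polyadenylation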
PfM18AAP inh = blocks P. falciparum M18 aspartyl aminopeptidase; recombinant PfM18AAP, H-Glu-NHMec fluorogenic cleavage; inhibition, % at 7.35 µM; 290,000 compounds, 1.2% hits; AID 1822;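 active = inhibition above the campaign mean inhibition over all tested compounds plus 3 SD, cut at about 28% in these data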;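 note: 0% = plate median of test compound wells and 100% = 2 mM ZnCl2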
CaV13 ICDI inh = Primary screen for inhibitors of IQ motif and Ca2+-dependent inactivation inhibitor domain binding in CACNA1D, Förster resonance energy transfer in living cells, …; HEK cells, CFP/YFP FRET ICDI-IQ, plate reader, 10 min; percent FRET-ratio fall versus neutral wells; inhibition, % at 12.3 µM; 340,000 compounds, 0.098% hits;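 active = mean replicate inhibition of at least 30% and at least 1% of replicates passing that level; inconclusive = only one of the two criteria is met; inactive = neither criterion is met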;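 note: 0% = median of the neutral control wells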
IDE cell inh = inhibitors of human insulin-degrading enzyme in cells; P14735; HEK cells, FAbetaB cleavage, fluorescence polarization; AID 434962; inhibition, % at 5.59 µM; 320,000 compounds, 0.41% hits;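 active = percent inhibition above the average of all tested compounds plus 3 SD, set per screening campaign, cut at about 16% in these data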;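 note: IDE supplied by intact live HEK cells; FP after avidin binding of uncleaved biotin substrate so inhibition keeps polarization high; 0% = DMSO wells and 100% = 60 µM reference IDE inhibitor Ii1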
ALR H2O2 inh = human ALR oxidase inhibition via reduced H2O2. P55789. purified ALR, DTT oxidation, H2O2 HRP-luminol luminescence. inhibition, % (no concentration beside the values). 290,000 compounds, 3.8% hits. AID 485317;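 active = mean replicate inhibition above about 79%, with every replicate also reaching it, limit read from the data; inconclusive = only one of the two criteria met; inactive = mean below limit and not every replicate reaching it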
Numbers without * were called inactive. Hits are enriched below; roughly 4.1% of the tested compounds scored in any of these assays.

What do the screens show for `O=C(CC1C(=O)NCCN1Cc1ccccc1)NC1CCCCC1` (stereo unspecified)?
CaV13 ICDI inh: -4

Results for Nc1ccc(NC(=O)c2cccc(C(=O)Nc3ccc(N)cc3Cl)c2)c(Cl)c1 ?
IDE act: 2; PolyA inh: 23; PfM18AAP inh: -5; CaV13 ICDI inh: -3; IDE cell inh: -2; ALR H2O2 inh: 99*

Results for CC(=O)c1cccc(Oc2cc(NN3CCCCC3)c([N+](=O)[O-])cc2[N+](=O)[O-])c1 ?
IDE act: 2; PolyA inh: -24; PfM18AAP inh: 4; CaV13 ICDI inh: -8; IDE cell inh: -1; ALR H2O2 inh: 93*

How did CSc1ncccc1C(=O)N1CCCC(Nc2ccc(C)c(C)c2)C1 (stereo unspecified) do in these assays?
IDE act: 5; PolyA inh: 2; PfM18AAP inh: -3; CaV13 ICDI inh: -10; ALR H2O2 inh: 99*

What do the screens show for `CN1CCN(C(=O)CCNC(=O)Cn2ccc3ccccc3c2=O)CC1`?
IDE act: 9; PolyA inh: 11; PfM18AAP inh: 6; CaV13 ICDI inh: -5; IDE cell inh: 0; ALR H2O2 inh: -11

What do the screens show for `Cc1sc2ncnc(N3CCN(C(=O)c4ccco4)CC3)c2c1C`?
IDE act: -12; PolyA inh: 0; PfM18AAP inh: -14; CaV13 ICDI inh: 6; IDE cell inh: 16; ALR H2O2 inh: -5

What do the screens show for `Cn1ccc(C(=O)Nc2sc3c(c2C#N)CCC3)n1`?
IDE act: 5; PolyA inh: -2; PfM18AAP inh: 8; CaV13 ICDI inh: -4; IDE cell inh: 9; ALR H2O2 inh: -3

How did COc1ccc(-c2cc3ccccc3n2CC(O)CN2CCN(CCO)CC2)cc1 (stereo unspecified) do in these assays?
IDE act: 3; PolyA inh: 7; PfM18AAP inh: 2; CaV13 ICDI inh: -7; IDE cell inh: -3; ALR H2O2 inh: 96*

What do the screens show for `O=C(NCC#CCOCc1ccccc1)c1ccccc1`?
IDE act: 3; PolyA inh: -6; PfM18AAP inh: -1; CaV13 ICDI inh: 37*; IDE cell inh: -1; ALR H2O2 inh: 30

What do the screens show for `COc1cccc(C(=O)NC(=S)Nc2ccccc2N2CCCC2)c1`?
IDE act: -3; PolyA inh: -19; PfM18AAP inh: 8; CaV13 ICDI inh: -3; IDE cell inh: 0; ALR H2O2 inh: 66

What do the screens show for `Cc1ccc(NC2CCCN(C(=O)c3ccc(C)c(N4CCNC4=O)c3)C2)cc1C` (stereo unspecified)?
IDE act: 0; PolyA inh: 17; PfM18AAP inh: 12; IDE cell inh: 4; ALR H2O2 inh: 93*

How did COC(=O)[C@]12C[C@H](CC(=O)N3CCCC3)C(=O)N(Cc3ccc4c(c3)OCO4)C1=C[C@H](COCc1ccccc1)O[C@@H]2C do in these assays?
CaV13 ICDI inh: -10

Results for O=c1c2ccccc2nc2n1CCc1c-2[nH]c2ccccc12 ?
IDE act: 2; CaV13 ICDI inh: -5; IDE cell inh: 1; ALR H2O2 inh: -13

How did COc1ccc(Oc2ccc(/C=C/C(=O)c3ccc(O)cc3)cc2[N+](=O)[O-])cc1 do in these assays?
IDE act: -7; PolyA inh: -20; PfM18AAP inh: 2; CaV13 ICDI inh: -2; IDE cell inh: -3; ALR H2O2 inh: 96*

How did O=C(Nc1cccc(S(=O)(=O)Nc2ccccc2F)c1)c1ccc2ccccc2n1 do in these assays?
IDE act: 0; PolyA inh: -21; PfM18AAP inh: 30*; CaV13 ICDI inh: -1; IDE cell inh: -1; ALR H2O2 inh: 1

Results for CCCc1[nH]nc2c1C(c1ccc(OCCN3CCOCC3)c(OC)c1)C(C#N)=C(N)O2 (stereo unspecified) ?
IDE act: 0; PolyA inh: -7; PfM18AAP inh: 9; CaV13 ICDI inh: -5; IDE cell inh: 0; ALR H2O2 inh: 10

What do the screens show for `COc1cc2ncnc(N[C@H](C)c3ccccc3)c2cc1OC`?
IDE act: 4; PolyA inh: -18; PfM18AAP inh: -7; IDE cell inh: 4

What do the screens show for `CCOc1ccc(N2C(=O)C(Cl)=C(Nc3ccccc3O)C2=O)cc1`?
IDE act: 0; PolyA inh: 6; PfM18AAP inh: 33*; IDE cell inh: -3; ALR H2O2 inh: 57

How did Brc1ccc(NC(c2ccccc2)c2ccncc2)cc1 (stereo unspecified) do in these assays?
IDE act: 6; PolyA inh: -6; PfM18AAP inh: -12; CaV13 ICDI inh: -17; IDE cell inh: 1

How did CN(C)C(=O)c1ccc(NC(=O)c2ccc(-c3ccc(Cl)cc3)o2)cc1 do in these assays?
IDE act: 0; PolyA inh: 1; CaV13 ICDI inh: -7; IDE cell inh: 6; ALR H2O2 inh: -4

What do the screens show for `CC(C)(O)C#Cc1ccccc1C(=O)NC(CC(N)=O)C(=O)O` (stereo unspecified)?
IDE act: 18*; PolyA inh: -14; PfM18AAP inh: 3; CaV13 ICDI inh: -1; IDE cell inh: -3; ALR H2O2 inh: 7

How did CCN(Cc1ccncc1)S(=O)(=O)c1ccc(C(C)=O)cc1 do in these assays?
IDE act: -2; PolyA inh: 2; PfM18AAP inh: 6; CaV13 ICDI inh: -3; IDE cell inh: -4; ALR H2O2 inh: 90*

How did Clc1ccc(N/N=C/c2ccncc2)cc1Cl do in these assays?
IDE act: 8; PolyA inh: -79; PfM18AAP inh: -6; CaV13 ICDI inh: -5; IDE cell inh: 2; ALR H2O2 inh: 98*

Results for COC(=O)c1ccc(CSCC(=O)Nc2ccccc2)cc1 ?
IDE act: -3; PolyA inh: -8; PfM18AAP inh: -3; CaV13 ICDI inh: -6; IDE cell inh: -4; ALR H2O2 inh: 92*

What do the screens show for `COc1ccc(OCC(=O)NNC(=O)c2ccc3c(=O)n4c(nc3c2)CCC4)cc1`?
IDE act: 5; PolyA inh: -9; PfM18AAP inh: 2; IDE cell inh: 4; ALR H2O2 inh: -4

What do the screens show for `CN(CC(=O)Nc1cccc2ccccc12)c1ccc(S(=O)(=O)N2CCOCC2)cn1`?
IDE act: 1; PolyA inh: 27; PfM18AAP inh: 2; CaV13 ICDI inh: 0; IDE cell inh: 1; ALR H2O2 inh: -13

How did Cc1ccc2nc3c(cc(S(=O)(=O)c4ccccc4)c(=N)n3Cc3ccco3)c(=O)n2c1 do in these assays?
IDE act: 1; PolyA inh: -4; PfM18AAP inh: 9; CaV13 ICDI inh: active; IDE cell inh: 2; ALR H2O2 inh: -23

Results for COc1ccc(NC2CCCN(Cc3cccc4cnccc34)C2)cc1OC (stereo unspecified) ?
IDE act: 4; PolyA inh: 3; PfM18AAP inh: 14; CaV13 ICDI inh: -5; IDE cell inh: 2; ALR H2O2 inh: 95*

Results for CCOC(=O)c1c(NC(=S)Nc2ccc(Cl)cc2)sc(C)c1C ?
IDE act: 6; PolyA inh: 5; PfM18AAP inh: 0; CaV13 ICDI inh: -9
